Screening data as filed in PubChem BioAssay.
This is a sample that favours compounds with a hit; in the whole collection about 3.3% have one here.
HCV inhibitor: qHTS Assay for Inhibitors of Hepatitis C Virus (HCV). hit rate 3.4% among 340,000. Huh7.5.1 HCVcc-Cre infection, luciferase reporter, 44 h. Potency, µM (doses to about 41.8 µM), without a hit: at the highest dose activity change, negative = inhibition, hits mostly inhibitors. AID 651820, 2012; active means well fitted inhibition curve with a large enough effect; inconclusive means small, poorly fitted or top-dose-only effect, or another doubt; inactive means no such curve, though single readings can be large or run the other way
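Seed cells (1,000/well) for 4 h; treat with compound and infect with HCVcc-Cre, moi about 0.5. Incubate 44 h, then detect luciferase activity.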
Vaccinia Venus: qHTS for Stage-Specific Inhibitors of Vaccinia Orthopoxvirus: Venus Reporter Primary qHTS; Vaccinia virus Venus reporter expression, fluorescence; Potency, µM (titrated, usually from 36.5 µM), without a hit: at the top dose activity change, negative = inhibition, usual class: inhibitors; hit rate 0.46% among 330,000; AID 720580, 2013; calls by dose curve; tested in A549 cells; further: nearly all actives have a fitted effect of over 30% in size
VACV mCherry inh: qHTS for Stage-Specific Inhibitors of Vaccinia Orthopoxvirus: mCherry Reporter Primary qHTS | Vaccinia virus mCherry reporter infection, fluorescence | hit rate 0.63% among 310,000 | AID 720579, 2013 | Potency, µM (titrated, usually from 36.5 µM), inactives show at the highest dose activity change, negative = inhibition, usual class: inhibitors; calls by dose curve; tested in A549 cells; further: nearly all actives have a fitted effect of over 35% in size
* = called active by the depositor; i = inactive; ? = inconclusive; / = not tested or not shown; [ ] = another dose, or the depositor's remark. On the % scale 0 is the no-effect control and ±100 the full control effect; potency means the concentration at half of the fitted maximal effect.

SMILES	HCV inhibitor	Vaccinia Venus	VACV mCherry inh
CC1CCCN(CCCNC(=O)c2cc3c(s2)-c2ccccc2OC3)C1 (stereo not drawn)	11µM*	?	?
COc1cc(/C=C/c2ccnc3ccccc23)cc(OC)c1OC	/	-23%	-17%
O=C(O)c1ccc(COc2ccccc2/C=C2\NC(=O)N(Cc3ccccc3F)C2=O)cc1	-12%	-9%	i
CC(O)CNc1nc2c(c(=O)n(Cc3ccc(Cl)c(Cl)c3)c(=O)n2C)n1C (stereo not drawn)	28%	/	/
O=S(=O)(NC(=S)c1ccccc1)c1ccccc1	?	-4%	i
CCN(CC)CC(O)CN1c2ccccc2Sc2ccccc21 (stereo not drawn)	22µM*	-25%	?
CCc1ccc2oc(-c3ccc(OC)cc3)cc(=Nc3c(C)n(C)n(-c4ccccc4)c3=O)c2c1	10µM*	/	/
CC(C)Cc1nc(N2CCC(C(N)=O)CC2)c2nnn(Cc3ccccc3)c2n1	-16%	/	/
N=c1ccn(Cc2cccc(Cl)c2)cc1	2.5µM*	?	/
C=CCNc1nc(N2CCCC2)nc2ccccc12	16µM*	-13%	/
NS(=O)(=O)c1ccc(CCNC(=O)c2ccc(Cl)s2)cc1	-5%	/	/
COc1cc2nc(Cl)nc(NC3CCN(C)CC3)c2cc1OC	/	-19%	-25%
O=C(CCc1nc(-c2ccc(Cl)cc2)no1)NC1CCCC1	6%	/	/
CC1CN(c2ccc(Cl)cc2)c2nc3c(c(=O)[nH]c(=O)n3C)n2C1 (stereo not drawn)	5%	/	/
COCCCNC(=O)/C=C1\Sc2ccccc2N(Cc2ccccc2F)C1=O	-21%	-5%	-19%
COc1ccc(-c2onc(C)c2-c2ccc(C(=O)OC(C)C)o2)c(O)c1	6.3µM*	?	?
COc1ccc(N2CC(C(=O)Nc3nnc(SCC(=O)NCC4CCCO4)s3)CC2=O)cc1 (stereo not drawn)	0%	-3%	-8%
COc1ccc(NC(=O)Nc2cc(C)cc(C)c2)cn1	-17%	-16%	i
Cc1cccc(CN2CCN(Cc3ccc(Cl)cc3)CC2)c1	6.3µM*	-1%	-13%
Cc1ccccc1C(=O)Nc1ccc(OCc2cc(=O)n3ccccc3n2)cc1	/	-7%	-5%
COc1ccc(C(CNC(=O)c2ccc(NS(=O)(=O)c3ccc(F)c(C)c3)cc2)N2CCCC2)cc1 (stereo not drawn)	?	-19%	-29%
COc1ccc(-c2ccc3c(c2)S(=O)(=O)c2cccc(C(=O)NCc4ccccc4Cl)c2C3=O)cc1OC	3%	-1%	i
O=C(C[n+]1ccccc1Cl)c1ccc(O)c(O)c1	/	-5%	41%
Cc1ccc(/C=N/NC(=O)c2cccc(NC(=O)c3ccccc3Cl)c2)o1	-17%	20%	-18%
Cc1ccc(C(=O)N/N=C\c2cc3c(cc2Br)OCO3)cn1	-7%	2%	-3%
SMILES	HCV inhibitor	Vaccinia Venus	VACV mCherry inh
O=C(COC(=O)c1ccc2ccccc2c1O)NCC(F)(F)F	22%	/	/
Cc1ccccc1CNCCSc1nnnn1-c1ccccc1	/	-10%	-5%
CC(=O)N1CCN(c2ccc(NC(=O)c3ccc(N4CCCC4)c([N+](=O)[O-])c3)cc2Cl)CC1	10µM*	-14%	?
O=C(NCc1cccnc1)/C(=C\c1ccc(-c2ccc(Cl)c(Cl)c2)o1)S(=O)(=O)c1ccccc1	11µM*	11µM*	?
CC(C)C(=O)N1CCN(c2ccc(NC(=O)c3ccc4c(c3)OCCO4)cc2)CC1	-8%	0%	-1%
COc1ccccc1CNC(=O)CN1C(=O)CCn2nc(-c3ccccc3)cc21	/	-9%	-10%
C[C@H]1CN([C@@H](C)CO)C(=O)c2cccc(NC(=O)Nc3ccc(C(F)(F)F)cc3)c2O[C@@H]1CN(C)S(=O)(=O)c1ccccc1	?	?	-13%
c1cc2c(cc1Cc1cncc(Cc3ccc4c(c3)OCO4)c1)OCO2	/	-13%	-18%
COc1ccccc1N1CCN(C(=O)CN2C(=O)COc3ccc(S(=O)(=O)N4CCC(C)CC4)cc32)CC1	/	-3%	-10%
COc1cc(C(=O)Oc2ccccc2/C=N/NC(=O)c2ccc(Cl)cc2)cc(OC)c1OC	2.8µM*	?	?
CCOc1ccccc1N1C(=O)CN(Cc2ccc(OC)c(OC)c2)C1=S	13µM*	/	/
COc1ccc(-c2cc(C(F)(F)F)n3nc(C(=O)Nc4cc(Cl)cc(Cl)c4)cc3n2)cc1	/	-11%	-7%
CCCCNC(=O)CSc1nc2cc3c(cc2c(=O)n1CCCC(=O)NCc1ccc(OC)cc1)OCO3	/	-8%	-3%
O=[N+]([O-])c1ccc(S(=O)(=O)N2CCN(c3nc(-c4cccs4)nc4ccccc34)CC2)cc1	/	-12%	-15%
COc1ccc(N2CCCC2=O)cc1S(=O)(=O)N1CCOCC1	/	-6%	i
Cc1ccc(C)c(N2CCN(CCCNC(=O)c3nnc(Cc4ccc(F)cc4Cl)o3)CC2)c1	/	-26%	-28%
CC(CCCC(C)(C)O)NC(=O)c1cc(COc2ccc3ncccc3c2)on1 (stereo not drawn)	5.6µM*	-20%	-25%
CCOC(=O)C1=C(c2ccccc2)N=c2s/c(=C\c3ccc(O)cc3)c(=O)n2C1c1cccs1 (stereo not drawn)	10µM*	i	54%
COc1ccc(NC(=O)c2ccco2)cc1S(=O)(=O)N1CCCCC1	-28%	-15%	-4%
O=C(Nc1ccc(-c2noc(CCc3ccccc3)n2)cc1)c1cccnc1	11µM*	?	/
CC(C)CCNc1nnnc2c1sc1nc(N3CCOCC3)c3c(c12)CC(C)(C)SC3	-2%	-8%	i
CCOC(=O)Cn1c(=O)oc2cc(S(=O)(=O)N3CCN(c4cccc(C)c4)C(C)C3)ccc21 (stereo not drawn)	/	-8%	-10%
COc1cc(-c2noc(C3CC(=O)N(c4cc(C)ccc4C)C3)n2)cc(OC)c1OC (stereo not drawn)	/	3%	0%
O=C(CCc1ccccc1)NC(=S)Nc1ccccc1[N+](=O)[O-]	-14%	/	/
N#Cc1ccc(CN2CCN(C(=O)c3ccc(S(=O)(=O)NCc4ccco4)cc3)CC2)cc1	6.3µM*	/	/
SMILES	HCV inhibitor	Vaccinia Venus	VACV mCherry inh
Cc1cc[n+](CC(=O)c2ccc(F)cc2)c2ccccc12	/	-2%	-7%
O=C(Nc1ccc2nc3n(c(=O)c2c1)CCCC3)c1cncc(Br)c1	?	-14%	i
CC(C)Cc1nc(Nc2ccccc2C#N)c2nnn(Cc3ccccc3)c2n1	16µM*	-3%	i
CC(C)(c1ccccc1)c1ccc(OCC(O)CNC2CCN(Cc3ccccc3)CC2)cc1 (stereo not drawn)	8.9µM*	?	-13%
Cc1c(NC(=S)NC(=O)c2cccc(Cl)c2)c(=O)n(-c2ccccc2)n1C	10%	/	/
COc1ccc(-c2csc3ncnc(N4CCN(c5ccccc5[N+](=O)[O-])CC4)c23)cc1	16µM*	-18%	-4%
COc1cccc(C(=O)NC2CCCN(C3Cc4ccccc4C3)C2)c1OC (stereo not drawn)	-4%	/	/
